Each structure is given as a SMILES string. In all, about 360,000 compounds went through this assay and about 2,200 (0.61%) were called active.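 Rule for the calls: active = inhibition above a per-plate cutoff, the plate's mean sample inhibition plus 3 SD (cut at about 24% in these data); inactive = the rest.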 The full list was thinned out, with actives kept by preference.

The nature of the assay: nonselective inhibitors of ATP calcium response in CHO-K1, primary screen, counter-screen for M1 antagonist project, cell-based, Fluo-8 calcium fluorescence, full deck, 1536-well (AID 602250).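 Note: 0% = DMSO plus EC80 ATP and 100% = DMSO alone without ATP.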 To be noted: CHO-K1 parental, ATP-induced calcium, Fluo-8 fluorescence; at 3 µM; stronger effect = higher value. On the technique in general: Counterscreens check selectivity or assay interference.
As for `O/N=C(\C[n+]1ccccc1)c1ccc(Br)cc1`, the inhibition was -7.88% (inactive). With `CN(C)S(=O)(=O)c1cccc(NC(=O)COC(=O)C2(c3ccccc3F)CCCC2)c1` the figure was 0.69% (inactive).

As to `Cc1cc(=O)n2nc(N3CCCC(C(=O)NCc4ccc(Cl)cc4)C3)sc2n1` (centres undefined), the inhibition was -0.44% (inactive). Regarding `CCN(CC)CCn1c2c(c(SCC(=O)Nc3ccc(C(C)C)cc3)nc1=O)CCC2`, the inhibition was -0.47% (inactive).

For `O=C1OC(Cc2ccccc2)C(c2ccccc2)C1=O` (centres undefined), the inhibition was -2.69% (inactive). Regarding `CCCC(C)c1nnc(NC(=O)C2CC(=O)N(c3ccc(OCC)cc3)C2)s1` (centres undefined), the inhibition was -4.36% (inactive). In the case of `COc1ccc(CNC(=O)COC(=O)C(CCSC)N2C(=O)c3ccccc3C2=O)cc1` (centres undefined), the inhibition was -6.61% (inactive). Then `Cc1cc(C)cc(C(=O)N(CCc2ccccc2)C2=CC3CCC(C2)N3C)c1` (centres undefined), with -5.45% (inactive).

Consider `COc1cc(O)c2c(=O)c3c(O)c(O)ccc3oc2c1OC`, for which the inhibition was -9.49% (inactive).

Take `O=S(=O)(Nc1ccc2nc(-c3ccco3)[nH]c2c1)c1ccccc1`: the inhibition is -1.24% (inactive).

`COC(=O)c1ccc(-c2c(-c3ccccc3)ncc3cc(OC)c(OC)cc23)cc1`: the inhibition is 8.1% (inactive). Then `Cc1cccn2c(=O)c3cc(C(=O)NCCN4CCOCC4)c(=N)n(Cc4cccnc4)c3nc12`, with 6.02% (inactive); and `CCOC1CCCCC1NS(=O)(=O)c1ccc(Cl)cc1` (centres undefined), with 38.7% (active). On to `COc1ccc(COCCN2CCN(S(=O)(=O)c3ccccc3)CCC2=O)cc1`, for which the inhibition is -8.23% (inactive). With `CN1OC[C@@H]2CN(C(=O)C(C)(C)C)[C@H](c3ccc(-n4ccnc4)cc3)C[C@@H]21` the figure was 28.2% (active).

Turning to `CCSc1nc2c(c(=O)[nH]1)C(c1cccnc1)C(C(=O)OC(C)C)=C(C)N2` (centres undefined), the inhibition was 25.5% (active). Then `CC1(C(=O)NCc2ccc3c(c2)OCO3)CCN1CCc1ccccc1` (centres undefined), with -8.04% (inactive); and `Cc1cc(NC(=O)Nc2c[nH]c(=O)[nH]c2=O)ccc1Br`, with -4.71% (inactive). Consider `O=C(Nc1ccc2ccccc2c1)Nc1ccc2snnc2c1`, for which the inhibition was 32.6% (active). Then `O=C(O)CCn1c(SCc2cc(=O)n3ccccc3n2)nc2ccsc2c1=O`, with -10.2% (inactive); and `O=C(Nc1nnc(C2CC2)s1)c1ccccn1`, with -5.35% (inactive); and `O=C(Nc1ccccc1)c1ccc2nsnc2c1`, with 29.9% (active). Take `O=c1[nH]c(CSc2ccccc2)nc2c1oc1ccccc12`: the inhibition is -8.98% (inactive). With `COc1ccc(CCNc2nc3ccc(C)cc3n3cnnc23)cc1OC`, the inhibition is -5.44% (inactive). With `O=C(CSc1nnnn1-c1ccc2c(c1)CCC2)Nc1ccc2c(c1)OCCO2` the figure was 16.9% (inactive); with `CC1=CC2=NC(=O)CC(C)(C(=O)N(CC(=O)NC(C)(C)C)Cc3ccccc3)N2C=C1` (centres undefined), -17.9% (inactive). For the compound `O=C(Nc1ccc(-n2cccn2)cc1)C1CCN(Cc2ccsc2)CC1`, the inhibition was 9.41% (inactive). Then `C=CCO/N=C(\C)c1c(O)c(C)c(-c2ccccc2)n(-c2ccccc2)c1=O`, with 28% (active); and `NC1=NC2(CCCCC2)N(c2ccc(F)cc2F)C(N)=N1`, with 13.8% (inactive); and `Cc1cccc(NC(=O)c2ccc3nsnc3c2)c1C`, with -0.08% (inactive). On to `CCOC(=O)C(Cc1ccc(N)cc1)N1C(=O)c2ccccc2C1=O` (centres undefined), for which the inhibition was 25.2% (active). With `CCCCC(=O)NCc1ccc(F)cc1` the figure was -1.22% (inactive); with `Cc1cccc(CSc2nnc(C)c(=O)n2N)c1`, -7.07% (inactive). `O=C1c2cccc3c([N+](=O)[O-])ccc(c23)C(=O)N1CC1CCCO1` (centres undefined): the inhibition is 24.2% (active). Then `CN1OC[C@@H]2CN(C(=O)c3cccnc3)[C@H](c3ccc(N4CCCCC4)cc3)C[C@@H]21`, with 8.63% (inactive). Then `Cc1sc(NC(=O)C2=COCCO2)c(C#N)c1C`, with -16.8% (inactive); and `Cc1csc(NC(=O)C2CCCN2C(=O)OCC(C)C)n1` (centres undefined), with 17% (inactive); and `O=C(O)CCCCc1nc2ccccc2s1`, with 33.5% (active). Then `O=C(Nc1ccc(Cl)cc1)OCc1cc(-c2ccccc2)on1`, with 7.62% (inactive); and `CC(C)(C)NC(=O)Cn1nnc(-c2ccccc2Cl)n1`, with -23% (inactive).

Regarding `Cn1c(NCc2cccnc2)nc2cc(-c3ccc(F)cc3)sc2c1=O`, the inhibition is -2.34% (inactive). As to `CC(NC(=S)Nc1ccccc1)C1COc2ccccc2O1` (centres undefined), the inhibition was 4.65% (inactive).

On to `Cc1ccc(S(=O)(=O)N(Cc2ccc(Cl)cc2)c2ccccc2C(=O)NCc2cccnc2)cc1`, for which the inhibition is 22.6% (inactive).

`CCN1CCN(C2CCCCC2NS(=O)(=O)c2ccc(Cl)cc2)CC1` (centres undefined): the inhibition was -7.77% (inactive). With `COc1ccc(OCc2cc(C(=O)N3CCCC3)no2)c2ccccc12` the figure was -10.3% (inactive). `Cc1ccccc1CSCCNC(=O)c1ccc(N(C)S(=O)(=O)c2ccccc2)cc1`: the inhibition was -7.28% (inactive).

On to `O=C(COc1ncnc2c(Cl)cc(Cl)cc12)N1CCN(S(=O)(=O)c2ccccc2)CC1`, for which the inhibition was -14% (inactive). As to `COc1cc(Nc2nc3ccc(Cl)cc3n3cnnc23)cc(OC)c1OC`, the inhibition was 28.9% (active). Then `COc1ccccc1-n1c(C)nc2cc(C(=O)NCc3ccc4c(c3)OCO4)ccc21`, with -1.86% (inactive). Then `CCOC(=O)C1C(=O)C=C(c2ccc(OC)cc2)CC1c1ccco1` (centres undefined), with -9.22% (inactive). In the case of `Cc1cccn2c(=O)c3cc(C#N)c(=NC(=O)c4cccnc4)n(CC4CCCO4)c3nc12` (centres undefined), the inhibition is 20.6% (inactive).

In the case of `COc1ccc(C(=O)C2CCCN(C(=O)c3cc(C)on3)C2)cc1F` (centres undefined), the inhibition was -2.55% (inactive).

Take `COc1cc(C(c2c(NC(=O)c3ccco3)sc(C)c2C)N2CCOCC2)cc(OC)c1OC` (centres undefined): the inhibition is 5.36% (inactive). Then `CCCCCCCCn1c2c(c(=N)c3c1CCC3)CCCC2`, with 32.5% (active); and `COCc1[nH][nH]c(=O)c1C=Nc1ccc(F)cc1F`, with 3.8% (inactive); and `Cc1cc(NC(=O)CCS(=O)(=O)c2ccc(F)cc2)no1`, with -0.17% (inactive). With `CCCN(CCc1ccccc1)C1CCc2c(O)cccc2C1` (centres undefined), the inhibition is 27.5% (active). Then `CCCC(=O)N1CCC1(C)C(=O)Nc1ccc(-n2cncn2)cc1` (centres undefined), with -6.21% (inactive); and `CCOC(=O)C1CCN(C(=O)c2ccc3c(=O)n4nc(Nc5ccccc5CC)sc4nc3c2)CC1`, with -9.89% (inactive).

The inhibition is the drop in the measured response relative to a control, in per cent.

(Values after PubChem BioAssay AID602250 (The Scripps Research Institute Molecular Screening Center, 2012).)
